High-throughput results (PubChem)
The full list was thinned out, with hits kept by preference.
mHTT-CaM PPI inh: inhibitors of human mutant huntingtin-calmodulin interaction | P42858 | AlphaScreen His-mHTT/GST-CaM binding, luminescence | inhibition, % at 15 µM | 3.6% of 190,000 active | AID 1671202;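 note: 0% = both proteins with DMSO and 100% = one protein alone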
Pf apPOL block: Pf-apPOL DNA polymerase inhibition; Recombinant Pf-apPOL, molecular beacon fluorescence, 1.5 h; inhibition, % at 10 µM; AID 1794808; 0.25% of 210,000 active
* hit, by the source's call; / = no result shown; ! = not active in a repeat. Cut-off read from the data, not from the text of the source: active = inhibition above about 50%; inactive = the rest.

SMILES | mHTT-CaM PPI inh | Pf apPOL block
O=[N+]([O-])c1cc(F)c(N2CCCC2)cc1N1CCCCCC1 | 79* | -4
CC(=O)NC(c1ccco1)c1ccc2cccnc2c1O (stereo unspecified) | 100* | -2
Cn1nc(C(=O)NCc2ccccc2)c2c1CCN(C(=O)c1ccco1)C2 | 18 | -10
Nc1ccc(C23CC4CC(CC(C4)C2)C3)cc1 | 58* | -8
O=C1CCN(Cc2ccc(O)cc2)CCN1[C@H](CO)Cc1ccccc1 | -4 | -1
CS(=O)(=O)N(CC(=O)Nc1ccccc1)c1cc(C(F)(F)F)ccc1Cl | 6 | -2
O=C1C(=CC=Cc2ccco2)Oc2cc(O)ccc21 | 58*! | 51*
COc1ccccc1/C=C1\C(=O)Nc2ccc(F)cc21 | 30 | 2
O=C(CCCN1C(=O)c2ccccc2C1=O)NCc1ccccc1 | 2 | -7
CCN1c2cc(C)ccc2-n2cccc2C12CCN(C(=O)NC(C)C(=O)OC)CC2 (stereo unspecified) | 68* | -2
CN1CCN(c2nc(-c3ccccc3)ncc2C(=O)N2CCCCC2)CC1 | 6 | -2
Cc1ccc(N2C(=O)S/C(=C\c3ccc(O)cc3)C2=O)cc1 | 12 | -3
Cc1ccc(N2C(=O)C(C)SC23C(=O)Nc2ccccc23)cc1 (stereo unspecified) | 1 | 2
Cc1cccc(Nc2nccc(-n3ccc(C)n3)n2)c1 | -14 | -2
O=C(Nc1nncs1)C1CC(=O)N(CCc2c[nH]c3ccc(Cl)cc23)C1 (stereo unspecified) | 7 | -2
Cc1nc2c(C(=O)NC3CCCCC3)cnn2c(C)c1Cc1ccccc1F | 6 | -9
O=C(C1CCN(CC2CC=CCC2)CC1)N1CCc2ccccc2C1 (stereo unspecified) | 5 | -7
COc1cccc(C2C3CN(Cc4ccccc4)CC=C3C(C(=O)O)=C(N)C2(C#N)C#N)c1 (stereo unspecified) | 47 | 94*
O=C(NCCc1ccc(Cl)cc1)c1cc(-c2cccnc2)nc2ccccc12 | 58* | -7
O=C(Nc1cnc(N2CCCCC2)nc1)c1ccc(F)cc1F | 2 | -7
O=c1c2ccccc2nc2n1CCC2(Br)Br | 4 | 0
C=CCNC(=O)c1oc2ccc(S(=O)(=O)N3CCCCCC3)cc2c1C | -6 | -10
COc1ccccc1CNC(=O)c1ccc2[nH]c3c(c2c1)CN(C(C)=O)CC3 | 28 | -2
CCNC(=O)c1ccccc1-c1ccccc1C(=O)O | -5 | -3
COc1ccc(CN2COc3cc(C)c(Cl)c(C)c3C2)cc1 | 2 | -2
SMILES | mHTT-CaM PPI inh | Pf apPOL block
COCCc1nnc(NC(=O)C(c2ccccc2)c2ccccc2)o1 | 96* | -7
Cc1ccc(N(CC(=O)Nc2ccc(F)cc2)S(C)(=O)=O)c(C)c1 | 5 | 74*
COc1ccc(C(CCN2CCCC(C)C2)c2c(OC)cc(OC)c3c2OC(=O)CC3c2cc(OC)c(OC)c(OC)c2)cc1 (stereo unspecified) | 54* | -2
Cc1ccc(S(=O)(=O)N2CCC(=O)N([C@H](COCc3cccc(Cl)c3)C(C)C)CC2)cc1 | -3 | -3
COc1ccc(NC(=O)C2CC(=O)N(CCc3c[nH]c4ccc(Cl)cc34)C2)cc1 (stereo unspecified) | 87* | -5
COc1cccc(C(=O)N2CCN=C2SC)c1OC | 5 | -3
CCCC(CCC)C(=O)N1CCc2c(c(C(=O)NCc3ccc(F)cc3)nn2C)C1 | 77* | -5
Cc1ccc(-n2cnc3cc(C(=O)NCc4ccco4)ccc32)cc1Cl | 79* | 32
Cc1ccc(N2CC(C(=O)Nc3ccc(Cl)cc3Cl)CC2=O)cc1 (stereo unspecified) | -5 | -5
COc1ccccc1C(=O)Nc1c2c(nn1C(C)(C)C)CSC2 | 27 | 0
COc1ccc(CNC(=O)c2cnn3c2NC(c2ccc(C)cc2)CC3C(F)(F)F)cc1 (stereo unspecified) | 17 | 3
CCc1cc2c(=O)c(-c3ccc4c(c3)OCCO4)c(C)oc2cc1OCC(=O)OC | 6 | 55*
Cc1cc(N2CCOCC2)nc2ccc(NC(=O)CCC(=O)N(C)c3cccc(Cl)c3)cc12 | -1 | -9
COc1ccc(CC(=O)c2ccc(O)c(CN(C)C)c2O)cc1 | 3 | -24
COc1ccc(Nc2ncc3c(n2)CCN(Cc2cc(Br)cs2)C3)cc1 | 66* | -9
O=S(=O)(c1ccc(-c2csc(=Nc3ccc(Cl)cc3)n2CCCO)cc1)N1CCCC1 | 55* | -12
COc1ccc(S(=O)(=O)N2CCC(C(=O)Nc3cccc(C(C)=O)c3)CC2)cc1 | 10 | 99*
COCC(=O)N1CCc2c(c(C(=O)NCc3ccc(Cl)cc3)nn2C)C1 | 18 | -1
Cc1nc(-c2cn(-c3ccc(F)cc3)nn2)no1 | -4 | 0
Cc1c(NC(=O)c2ncn[nH]2)cccc1-c1nc2ccccc2s1 | 51* | -8
CNc1nccc(N2CCC(CC(=O)NCc3ccc(OC)c(OC)c3)CC2)n1 | 17 | -2
Oc1ccc(-c2csc(-c3ccccc3)n2)cc1O | 26 | 0
COc1ccc(N2C(=O)C3CCCN3C2c2ccccc2OC)cc1 (stereo unspecified) | -7 | 22
CC12CCC(C1)C(C)(C)C2OCC(O)CN1CCN(c2cccc(C(F)(F)F)c2)CC1 (stereo unspecified) | 65* | -1
Cc1nc2ncccn2c1-c1csc(Nc2ccccn2)n1 | 73* | -4
SMILES | mHTT-CaM PPI inh | Pf apPOL block
C=CCNCCOc1ccc(Cl)c(Cl)c1 | -14 | -9
COc1ccc(Nc2nc(Cl)nc(Nc3cccc([N+](=O)[O-])c3)n2)cc1 | 78* | -1
O=c1/c(=C/c2ccccc2)sc2nc(-c3cccs3)nn12 | 4 | -12
OC(COCC12CC3CC(CC(C3)C1)C2)CN1CCN(c2ccccc2)CC1 (stereo unspecified) | 57* | 1
O=C(OCc1ccncc1)c1cn(-c2cccc(Cl)c2)c(=O)c2ccccc12 | -5 | 3
O=C1NN(c2ccc(Cl)c(Cl)c2)C(=O)/C1=C/c1ccc(-c2ccc3c(c2)C(=O)NC3=O)o1 | 5 | -8
Cc1c(C#N)c2ccccc2n1CC(=O)NCc1cccs1 | 0 | -4
NC(=O)c1cc2cc(Br)ccc2oc1=Nc1ccc(Br)cc1 | 6 | 1
COc1ccc(Br)cc1/C=C1/N=C(c2cncc(Br)c2)OC1=O | -3 | -3
Cc1ccccc1CNC(=O)C1(C)CCCN(S(=O)(=O)c2ccc(F)cc2)C1 (stereo unspecified) | -6 | -1
Cc1ccc(CN2CCc3ccccc3C2)o1 | -4 | -1
O=C1C(=Cc2cccs2)Oc2c1ccc1c2CN(Cc2ccco2)CO1 | 28 | 24
COc1ccc(CN2CCc3nc(N4CCN(c5ccc(OC)cc5)CC4)ncc3C2)cc1 | 30 | -2
CC(C)n1cnc2ccc(-c3noc(Cc4c[nH]c5ccccc45)n3)cc21 | 100* | -4
CC(C)N(C)C(=O)C1CC(=O)N(Cc2cc(C(F)(F)F)cc(C(F)(F)F)c2)C1 (stereo unspecified) | 8 | -4
CC(NC(=O)Nc1ccc(Cl)c(Cl)c1)c1ccccc1 (stereo unspecified) | 73* | -1
CC1=NN(c2ccc(Cl)c(C(=O)O)c2)C(=O)/C1=C/c1ccccc1Cl | -4 | -1
Cc1nc(-c2nnc(NC(=O)Cc3ccc4c(c3)OCO4)o2)cs1 | 43 | 6
Cc1cccc(NC(=O)C2CC(=O)N(CCc3c[nH]c4ccc(Cl)cc34)C2)c1 (stereo unspecified) | 82* | -1
Cc1ccc2[nH]cc(CCN3CC(C(=O)Nc4ccc(F)cc4)CC3=O)c2c1 (stereo unspecified) | 10 | 1
Nc1nnc(CCCCn2c(-c3nonc3N)nc3ccccc32)s1 | 18 | -2
CCC(C)c1ccc(OC2OC3COC(c4ccccc4)OC3C(O)C2NC(C)=O)cc1 (stereo unspecified) | 16 | -8
